Measurements: PubChem BioAssay (NCI)
Compounds without any hit were thinned out: in the full panel of roughly 83,000, 20% have a hit.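 Percent growth is the endpoint: 0 to 100 indicates growth inhibition (40 means 60% inhibition), 0 means no net growth, and negative values indicate cell death.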 A number with no mark means an inactive call. Calls of active or inactive are those of the source. Rule for the calls: active = growth percent below 10; inactive = the rest.

System: MDA-MB-468 breast
Assay: NCI-60 one-dose screen, 48 h (100 = growth as untreated, 0 = no growth, -100 = all killed)
Conditions: 10 µM unless noted

Compared with `CCc1cc2n(n1)-c1ncc(C(=O)OC)cc1Oc1ccccc1-2`, `COc1ccc(C(=O)c2nc3ccccc3n2CC(=O)c2ccc(F)cc2)cc1` is lower in growth: 95.2% for the first, 55% for the second.

Compared with `O=C(Nc1ncccc1OCc1ccccc1)NC1CCCCCC1`, `COc1cc(/C=N/NC(=S)NNC(=S)NC2CCCCC2)cc(OC)c1OC` is higher in growth: 75.5% for the first, 94.2% for the second.

Compared with `Cc1cc(Nc2nc(N3CCNCC3)nc3ccccc23)n[nH]1`, `COc1cccc2cc(-c3cc4ccccc4[nH]3)/c(=N/C(=S)Nc3ccc(C)cc3)oc12` is higher in growth: 76.6% for the first, 81.6% for the second.

Compared with `NC(=O)NC(=O)/C=C/C(=O)OCCCl`, `COc1cccc(/C=C/C(=O)/C=C(/C=C/c2cccc(OC)c2OC)OB(F)F)c1OC` is lower in growth: 88.5% for the first, 52.7% for the second.

First: O=S(=O)(O)c1ccc(N/N=C/c2ccccc2Cl)cc1
Second: CCN(CC)CCCC(Nc1c2ccc(Cl)cc2nc2ccc(OC)cc12)c1ccncc1 (centres undefined)
The growth of the first is higher: 107% for the first, 88.5% for the second.

Molecule `CCCS(=O)(=O)Nc1ccc(F)c(C(=O)c2c[nH]c3ncc(-c4ccc(OCCCC5CCCCN5)nc4)cc23)c1F` (centres undefined) has a growth of 69.6%.

With `O=C(/C=C/C12c3ccccc3C(c3ccccc31)C1C(=O)N(c3ccccc3)C(=O)C12)c1ccc(Cl)cc1` (centres undefined) the growth was 3.08% (active).
With `C=C1C(=O)O[C@H]2[C@H]1CC/C(COC(=O)NCc1c[nH]c3ccc(Cl)cc13)=C\CC[C@@]1(C)O[C@@H]21` the growth was -70.9% (active).
`C#Cc1cccc(Nc2ncnc3ccc(-c4cnc(Cl)c(NS(C)(=O)=O)c4)cc23)c1` was tested, and the growth was -78.8% (active).
